Most compounds without a hit are left out; they make up all but 9.2% or so of the library.
USP10 inh – inhibitors of human USP10 deubiquitinase; purified USP10, Ub-rhodamine fluorescence, 60 min; Q14694; inhibition, % at 20 µM; 47,000 tested, 1.1% active
USP7 inh – inhibitors of human USP7 deubiquitinase. Q93009. purified USP7, Ub-rhodamine cleavage fluorescence. inhibition, % at 20 µM. 47,000 tested, 0.3% active. AID 1645854
USP17 block – blocks human USP17 ubiquitin-rhodamine cleavage. 47,000 tested, 6.5% active. A8MUK1. inhibition, % at 50 µM. purified USP17, Ub-rhodamine cleavage fluorescence, 3 h
Target sequence (A8MUK1 whole entry, looked up): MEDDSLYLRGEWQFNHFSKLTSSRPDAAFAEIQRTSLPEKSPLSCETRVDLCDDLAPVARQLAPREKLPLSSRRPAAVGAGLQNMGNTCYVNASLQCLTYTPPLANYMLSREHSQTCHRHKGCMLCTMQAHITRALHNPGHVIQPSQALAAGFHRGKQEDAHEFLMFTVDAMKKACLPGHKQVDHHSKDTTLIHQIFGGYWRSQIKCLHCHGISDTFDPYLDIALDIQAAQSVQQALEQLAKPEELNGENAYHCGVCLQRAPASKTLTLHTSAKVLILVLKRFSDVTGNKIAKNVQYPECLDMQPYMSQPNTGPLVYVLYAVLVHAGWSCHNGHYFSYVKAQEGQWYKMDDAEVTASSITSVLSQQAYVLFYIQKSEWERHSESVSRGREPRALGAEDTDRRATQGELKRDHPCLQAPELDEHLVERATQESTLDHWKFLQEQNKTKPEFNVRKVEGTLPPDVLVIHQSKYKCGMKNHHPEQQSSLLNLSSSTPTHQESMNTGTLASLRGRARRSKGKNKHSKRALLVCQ
USP8 block – blocks human USP8 ubiquitin-rhodamine cleavage; P40818; purified USP8, Ub-rhodamine cleavage fluorescence, 30 min; inhibition, % at 20 µM; 47,000 tested, 4.2% active
UCHL1 block – inhibitors of human UCHL1 deubiquitinase. inhibition, % at 20 µM. purified UCHL1, Ub-rhodamine cleavage fluorescence. AID 1645859. P09936. 47,000 tested, 0.2% active
OTUD3 block – blocks human OTUD3 ubiquitin-rhodamine cleavage; 47,000 tested, 0.7% active; purified OTUD3, Ub-rhodamine fluorescence, 2 h; inhibition, % at 25 µM
Each line names hits and unclear results; the compound was inactive in the other large screens. Cut-off read from the data, not from the text of the source: active = inhibition above about 30%; inactive = the rest.

O=c1c2[nH]c3ccc(Cl)cc3c2ncn1CCN1CCNCC1	none
CC1CCN(C(=O)c2cn(-c3cc(N4CCC(C)CC4)ncn3)cn2)CC1	none
Cc1cc(N2CCN(C)CC2)n2nc(CN3CCC4(CC3)OCCO4)nc2n1	none
O=C(Cn1c(=O)nc(-c2ccccc2)c2ccccc21)NCc1ccc2c(c1)OCO2	USP17 block 68
COc1ccccc1CNC(=O)Nc1cccc2ccccc12	USP17 block 52.8, USP8 block 71.1
CS(=O)(=O)N1C[C@H]2CC(OCc3ccccc3)C[C@H]2C1 (some centres not stated)	none
COc1ccc(C(=O)CSc2nnc(-c3ccc(OC)c(OC)c3)n2C2CCCCC2)cc1OC	none
Cc1ccccc1NC(=O)c1nnn(-c2ccccc2)c1C	none (no result: USP7 inh)
COc1ccc(C)cc1NS(=O)(=O)c1ccc(NC(=O)CN(c2c(C)cccc2C)S(C)(=O)=O)cc1	none
O=c1c2ccccc2ncn1C1CCN(S(=O)(=O)c2ccccc2F)CC1	USP17 block 51
Nc1nc(SCc2ccc([N+](=O)[O-])cc2)[nH]c(=O)c1NC(=O)c1ccco1	USP8 block 39.5
O=C(Cn1cnc2c(oc3ccccc32)c1=O)NCc1ccccc1Cl	USP17 block 87
COc1ccc(CCNC(=O)c2c(N)n(-c3cccc(F)c3)c3nc4ccccc4nc23)cc1	USP17 block 38.4, USP8 block 35.9
O=C(Cc1coc2cc3c(cc12)CCC3)NC(Cc1ccccc1)c1nc2ccccc2[nH]1 (configuration not stated)	USP17 block 47, USP8 block 66
O=C(NCc1ccc2c(c1)OCO2)c1nc(-c2ccccc2)n(-c2ccccc2)n1	none
CCc1ccc(NC2=NC(C(=O)Nc3ccccc3OC)CC(=O)N2)cc1 (configuration not stated)	none
Cc1ccc(S(=O)(=O)NC2CCN(C(=O)CN3C(=O)COc4ccccc43)CC2)cc1	none
Cc1ccc(CNC(=O)c2ccc(N3C(=O)[C@@H]4Cc5ccccc5CN4C3=O)cc2)cc1	USP17 block 61.9
COc1ccc(OC)c(C2CC(=O)Nc3n[nH]c(-c4ccccc4)c32)c1 (configuration not stated)	USP17 block 72
COc1ccc(Cl)c2sc(N3CCN(C(=O)c4ccn(C)n4)CC3)nc12	USP17 block 47.1
Cc1cccc2c(=O)n(C3CCN(S(=O)(=O)c4ccccc4)CC3)cnc12	USP17 block 44
COc1ccccc1CNC(=O)CCCCn1c(=O)c2ccccc2n(CC(=O)NCCC2=CCCCC2)c1=O	USP17 block 42.6
COc1ccc(-n2ncc(C(=O)N3CCN(c4cc(C)ccc4C)CC3)c2C2CCNCC2)cc1	none
Cn1c(=O)[nH]c2c(C(=O)N3CCN(c4ccccc4)CC3)snc2c1=O	none
COc1ccc(OC)c(NC(=O)C2c3ccccc3C(=O)N(C3CCCC3)C2c2cccs2)c1 (configuration not stated)	none
CN(C)S(=O)(=O)c1cccc(NC(=O)c2ccc(N3CCCC3=O)cc2)c1	USP17 block 48
NS(=O)(=O)c1ccc(CCNC(=O)COC(=O)c2cc(-c3ccc(Cl)cc3)nc3ccccc23)cc1	USP17 block 30, USP8 block 66
Cc1ccc(NC(=O)CSc2ccccc2C(=O)Nc2ccc3c(c2)NC(=O)C(C)O3)cc1 (configuration not stated)	USP8 block 37.4
Cc1ccc2c(c1)OCC(=O)N2Cc1nc(-c2ccccc2)no1	USP17 block 44.6
Cc1ccc(S(=O)(=O)Nc2ccc3[nH]cc(Cl)c3c2)cc1	USP17 block 49, USP8 block 42
FC(F)(F)c1cnc(-n2nccc2-c2ccc(Sc3ccccc3)cc2)c(Cl)c1	none
COc1ccccc1NCC(=O)N1c2ccccc2NC(=O)C1(C)C	USP8 block 33.7
O=C(CSc1nc2ccccc2[nH]1)Nc1cccc2c1OCCO2	none
O=C(c1cn(-c2cccc(Cl)c2)nn1)N1CCc2ccccc2C1	none
O=C1NC[C@@H](CCC(=O)N2CCCC2)N2C[C@@H](NCc3ccccc3)C[C@@H]12	USP7 inh 30.1
COc1ccc(C(C(=O)NC2CCCCC2)N(C(=O)CCCC(=O)Nc2ccccn2)c2ccccc2OC)cc1 (configuration not stated)	none
O=C(Cn1cccc(S(=O)(=O)N2CCCCCC2)c1=O)Nc1ccc(F)cc1	USP17 block 42
COc1ccc(CN2C3(CCN(C(C)=O)C3)c3ccccc3S2(=O)=O)cc1 (configuration not stated)	none
Cc1ccccc1NC(=O)C(Sc1ccc(NC(=O)c2ccccc2C(=O)O)cc1)c1ccccc1 (configuration not stated)	none
Cc1ccc(NC(=O)c2cc(-c3ccccc3)c(N3CCOCC3)s2)cc1	none
O=C(Nc1ccccc1)c1ccc(-c2nc(-c3ccc(Cl)cc3)cs2)cc1	none
O=C(Cc1ccc(-n2c(=O)c3ccccc3n(Cc3cc(=O)n4ccccc4n3)c2=O)cc1)NCCc1ccccc1	USP8 block 48.6
CC(=O)N1CCc2cc(S(=O)(=O)NC(CC(C)C)C(=O)N3CCC(Cc4ccccc4)CC3)ccc21 (configuration not stated)	none
COc1ccc(NC(=O)C2c3ccccc3C(=O)N(C3CCCC3)C2c2cccs2)cc1OC (configuration not stated)	USP17 block 56
O=C(O)c1ccccc1C(=O)Nc1ccc(SC(C(=O)Nc2cccc(Cl)c2)c2ccccc2)cc1 (configuration not stated)	USP10 inh 51.9, USP17 block 51.3
O=C(NCCCN1CCCC1)C1CCCN1c1nnc(N2CCCC2=O)s1 (configuration not stated)	none
Cn1c(CCN2CCCC2)nc2cc(NC(=O)c3ccccc3)ccc21	USP17 block 59.2
Cc1ccc2c(c1)OCC(=O)N2Cc1nc(-c2ccc(F)cc2)no1	none
Cc1noc([C@@H]2C[C@H]3CN(Cc4ccoc4)C[C@H]3O2)n1	none
COc1ccc2cc(C(=O)N3CCC(C(C)C(=O)NCc4ccccc4)CC3)[nH]c2c1 (configuration not stated)	none
CC(Sc1cccc(NC(=O)c2ccccc2F)c1)C(=O)Nc1ccc(O)c(C(=O)O)c1 (configuration not stated)	none

Source: PubChem BioAssay
